Our source for the inhibition values is PubChem BioAssay AID624101 (Broad Institute, 2012).

In general, inhibition refers to the change of the read-out against control, counted positive when it falls.

Hit rate of the full screen: of about 70,000 compounds, about 120 (0.17%) were called active. Cut-off read from the data, not from the text of the source: active = inhibition above about 34%; inconclusive = no clear call, values can overlap the other calls; inactive = below about 11%. The full list was thinned out, with actives kept by preference.

The experiment deals with Isocitrate dehydrogenase [NADP] cytoplasmic (Homo sapiens) (UniProt O75874). Briefly: PubChem AID 624101.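 Note: 0% = DMSO and 100% = no enzyme.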 The note with it: IDH1 R132H reductase, diaphorase/resazurin fluorescence, 60 min; at 10 µM; active compounds read high. (Alamar Blue is a resazurin reagent that responds to reducing activity.)
Sequence of Isocitrate dehydrogenase [NADP] cytoplasmic (Homo sapiens) (O75874 whole entry R132H): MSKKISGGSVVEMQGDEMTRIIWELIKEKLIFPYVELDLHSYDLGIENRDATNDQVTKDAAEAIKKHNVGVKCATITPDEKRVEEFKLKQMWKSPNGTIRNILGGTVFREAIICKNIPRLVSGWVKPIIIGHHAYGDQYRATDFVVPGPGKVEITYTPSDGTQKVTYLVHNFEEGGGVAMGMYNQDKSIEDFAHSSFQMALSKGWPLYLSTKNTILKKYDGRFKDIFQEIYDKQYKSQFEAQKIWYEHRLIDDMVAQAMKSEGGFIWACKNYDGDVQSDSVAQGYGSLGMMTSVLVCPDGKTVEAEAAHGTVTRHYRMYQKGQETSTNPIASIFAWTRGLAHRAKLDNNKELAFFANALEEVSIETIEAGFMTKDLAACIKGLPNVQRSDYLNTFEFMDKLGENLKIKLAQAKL
With `Cc1ccc(S(=O)(=O)NCC[C@H]2CC[C@@H](NC(=O)C3CCOCC3)[C@@H](CO)O2)cc1`, the inhibition is 0.168% (inactive).

On to `COc1ccc(C(=O)Nc2ccc3c(c2)C(=O)N(C)C[C@@H](OC)[C@H](C)CN(C(C)=O)[C@@H](C)CO3)cc1`, for which the inhibition was 0.119% (inactive).

Consider `O=C(NCCCn1ccnc1)c1cnn2c(C(F)(F)F)cc(-c3ccccc3)nc12`, for which the inhibition was 42.5% (active).

For the compound `COc1cccc(-c2cn(CC[C@H]3CC[C@H](NC(=O)CN(C)C)[C@H](CO)O3)nn2)c1`, the inhibition is -0.376% (inactive).

On to `CCC(=O)Nc1ccc2c(c1)C(=O)N(C)C[C@H](OC)[C@H](C)CN(Cc1ccccc1F)[C@H](C)CO2`, for which the inhibition is 0.217% (inactive).

Turning to `CCC(=O)N(C)C[C@@H]1Oc2ncc(-c3ccccc3OC)cc2C(=O)N([C@@H](C)CO)C[C@@H]1C`, the inhibition was -0.321% (inactive).

As for `O=C(N[C@H]1CC[C@@H](CCNS(=O)(=O)c2ccc(Cl)cc2)O[C@H]1CO)c1cccc(F)c1`, the inhibition is -0.0045% (inactive).

Take `CO[C@@H]1CN(C)C(=O)c2ccc(NS(C)(=O)=O)cc2OC[C@H](C)N(C(=O)C2CC2)C[C@H]1C`: the inhibition is -0.15% (inactive).

On to `CO[C@H]1CN(C)C(=O)c2ccc(NC(=O)Nc3ccc4c(c3)OCO4)cc2OC[C@H](C)NC[C@H]1C`, for which the inhibition is -0.152% (inactive).

`CCC(=O)Nc1ccc2c(c1)C(=O)N(C)C[C@H](OC)[C@H](C)CN(C(=O)C1CCC1)[C@@H](C)CO2`: the inhibition is 0.203% (inactive).

With `O=C(Nc1ccccc1F)N[C@@H]1CC[C@H](CC(=O)N2CCCCC2)O[C@H]1CO`, the inhibition was 0.211% (inactive).

With `O=C(N[C@H]1CC[C@@H](CCNS(=O)(=O)c2cccc(Cl)c2)O[C@@H]1CO)c1ccccc1`, the inhibition is -0.277% (inactive).

With `C[C@@H]1CN([C@H](C)CO)C(=O)c2cc(Br)cnc2O[C@@H]1CN(C)C(=O)Nc1ccc(F)cc1`, the inhibition was 0.064% (inactive).

In the case of `CN(C)CCCNC(=O)C[C@@H]1C=C[C@H](NC(=O)Cc2cccnc2)[C@H](CO)O1`, the inhibition is 0.394% (inactive).

Take `CO[C@H]1CN(C)C(=O)c2cc(NC(C)=O)ccc2OC[C@H](C)N(C(=O)C2CC2)C[C@H]1C`: the inhibition is -0.354% (inactive).

For `CCCNC(=O)Nc1ccc2c(c1)C(=O)N(C)C[C@@H](OC)[C@@H](C)CN(C)[C@@H](C)CO2`, the inhibition was -0.291% (inactive).

`O=C(N[C@H]1C=C[C@@H](CC(=O)N2CCCCC2)O[C@@H]1CO)c1ccc2c(c1)OCO2`: the inhibition was -0.0205% (inactive).

For the compound `CNC[C@H]1Oc2cc(C#Cc3ccccc3)ccc2S(=O)(=O)N([C@@H](C)CO)C[C@@H]1C`, the inhibition is 4.92% (inactive).

For the compound `O=C(C[C@@H]1CC[C@H](NS(=O)(=O)c2cccc(F)c2)[C@H](CO)O1)N1CCCCC1`, the inhibition was 0.0905% (inactive).

Consider `Cc1ccc(-c2cnc3c(c2)C(=O)N([C@@H](C)CO)C[C@H](C)[C@H](CN(C)C(=O)c2cccnc2)O3)cc1`, for which the inhibition is -1.23% (inactive).

`O=C(N[C@@H]1CC[C@@H](CCn2cc(-c3ccccn3)nn2)O[C@@H]1CO)c1ccccc1`: the inhibition is 0.105% (inactive).

As to `CN(C)CC(=O)Nc1ccc2c(c1)[C@H]1C[C@H](CC(=O)NCc3ccccc3)O[C@@H](CO)[C@H]1O2`, the inhibition was -0.369% (inactive).

`C/C=C/c1cnc2c(c1)C(=O)N([C@@H](C)CO)C[C@@H](C)[C@@H](CN(C)C(=O)c1cnccn1)O2`: the inhibition is -1.79% (inactive).

In the case of `O=C(Cc1ccncc1)NCC[C@H]1CC[C@H](NC(=O)C2CC2)[C@H](CO)O1`, the inhibition is 0.014% (inactive).

With `CCS(=O)(=O)N[C@@H]1CC[C@@H](CC(=O)NCC2CC2)O[C@H]1CO`, the inhibition was -0.0912% (inactive).

Regarding `C/C=C/c1ccc2c(c1)O[C@H](CN(C)C(=O)Cc1ccncc1)[C@@H](C)CN([C@@H](C)CO)S2(=O)=O`, the inhibition was 37.6% (active).

`CN(C)C(=O)C[C@@H]1C=C[C@H](NC(=O)Nc2cccc(F)c2)[C@H](CO)O1`: the inhibition was 0.0155% (inactive).

As to `COc1cccc(CNC(=O)c2cc3c(c(-c4cccc(-c5ccc(C#N)cc5)c4)n2)[C@@H](CCO)N([S@](=O)C(C)(C)C)C3)c1`, the inhibition is 0.432% (inactive).

As to `CO[C@@H]1CN(C)C(=O)c2ccc(NS(C)(=O)=O)cc2OC[C@H](C)NC[C@H]1C`, the inhibition is 0.02% (inactive).

In the case of `CO[C@H]1CN(C)C(=O)c2ccc(NC(=O)NC(C)C)cc2OC[C@H](C)N(Cc2cncnc2)C[C@@H]1C`, the inhibition was 0.214% (inactive).

`O=C(C[C@@H]1C=C[C@H](NC(=O)c2ccc3c(c2)OCO3)[C@H](CO)O1)NCc1ccc(Oc2ccccc2)cc1`: the inhibition is -0.347% (inactive).

Turning to `CO[C@H]1CN(C)C(=O)c2cc(NC(=O)C3CC3)ccc2OC[C@H](C)N(C(=O)CN(C)C)C[C@H]1C`, the inhibition is 0.155% (inactive).

Take `CO[C@@H]1CN(C)C(=O)c2ccc(NS(C)(=O)=O)cc2OC[C@@H](C)N(C(=O)C2CCOCC2)C[C@@H]1C`: the inhibition was -0.272% (inactive).

For the compound `CO[C@@H]1CN(C)C(=O)c2ccc(NC(=O)C3CCCCC3)cc2OC[C@@H](C)N(Cc2nccs2)C[C@@H]1C`, the inhibition was 0.03% (inactive).

Take `Cc1ccc(S(=O)(=O)NCC[C@H]2CC[C@H](NC(=O)c3ccccn3)[C@@H](CO)O2)cc1`: the inhibition was -0.44% (inactive).

Take `CCC(=O)Nc1ccc2c(c1)C(=O)N(C)C[C@@H](OC)[C@H](C)CN(Cc1ccccc1C(=O)O)[C@@H](C)CO2`: the inhibition is -0.502% (inactive).

With `CO[C@H]1CN(C)C(=O)c2cc(NC(=O)c3ccccc3)ccc2OC[C@H](C)NC[C@H]1C`, the inhibition is 0.304% (inactive).

`C[C@@H]1CN([C@H](C)CO)S(=O)(=O)c2ccc(C#CCC3CCCC3)cc2O[C@H]1CN(C)Cc1ccc(C(=O)O)cc1`: the inhibition was 45.9% (active).

On to `C[C@@H]1CCCCO[C@@H](CN(C)C(=O)Nc2ccc(C(F)(F)F)cc2)[C@H](C)CN([C@H](C)CO)C(=O)c2cc(NC(=O)C3CCCCC3)ccc2O1`, for which the inhibition was 1.02% (inactive).

For the compound `C[C@@H]1CN([C@H](C)CO)S(=O)(=O)c2ccc(-c3ccc(C(=O)N(C)C)cc3)cc2O[C@@H]1CN(C)C(=O)Nc1ccccc1F`, the inhibition was 0.371% (inactive).
